Active and inactive are the calls of the source. The calls were made as follows: active = hit-call score of the fitted dose curve at least 0.9, where 1 is the maximum; inactive = score below 0.9.

The results in this text go back to PubChem BioAssay (EPA / NIEHS).

The target in assay [1] is Transcription factor E2F1 (Homo sapiens) (UniProt Q01094). Description: ATG_E2F_CIS: Attagene CIS-FACTORIAL HepG2 Assay for human E2F Transcription Factor 1 (AID 2282935). As to conditions: HepG2 Attagene cis-reporter, E2F reporter RNA transcripts; actives raise or lower the signal. The essentials: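 Fluorescent RT-PCR products, digested with HpaI for 2 h at 37 C, are separated by capillary electrophoresis. Source RNA comes from transfected HepG2 cultures treated for 24 h.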
Chain of Transcription factor E2F1 (Homo sapiens) (Q01094 whole entry, looked up): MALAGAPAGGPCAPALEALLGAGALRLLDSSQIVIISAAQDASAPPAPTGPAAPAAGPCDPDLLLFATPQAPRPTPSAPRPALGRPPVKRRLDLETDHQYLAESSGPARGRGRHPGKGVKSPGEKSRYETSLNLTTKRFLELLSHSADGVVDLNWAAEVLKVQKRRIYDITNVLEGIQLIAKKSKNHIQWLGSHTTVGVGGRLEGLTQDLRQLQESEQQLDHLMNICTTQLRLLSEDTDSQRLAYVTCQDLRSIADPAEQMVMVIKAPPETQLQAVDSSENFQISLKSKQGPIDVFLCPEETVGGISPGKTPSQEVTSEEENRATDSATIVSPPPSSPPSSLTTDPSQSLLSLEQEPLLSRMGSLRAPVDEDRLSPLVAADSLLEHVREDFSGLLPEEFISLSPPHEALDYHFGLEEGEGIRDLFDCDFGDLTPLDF

Assay [2] can be described thus: ATG_E_Box_CIS: Attagene CIS-FACTORIAL HepG2 Assay for human Enhancer Box (E-box) (AID 2282936). The settings on record: HepG2 E-box cis-reporter transcription, actives raise or lower the signal. In short, it runs like this:
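Fluorescent reporter fragments separated by capillary electrophoresis gave the signal; mRNA came from HepG2 cells transfected with cis-element reporters and treated 24 h. Curves fitted bidirectionally relative to DMSO controls.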

The nature of assay [3]: ATG_M_61_CIS: Attagene CIS-FACTORIAL HepG2 Assay for M61 Transcription Factor (Internal Marker) (AID 2282937). As to conditions: HepG2 Attagene CIS-FACTORIAL M61 internal marker reporter; actives raise or lower the signal. In short, it runs like this: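 This endpoint serves as an internal background control within a multiplexed HepG2 cis-reporter panel. Cells are exposed for 24 h; reporter mRNA is amplified, fluorescently labelled and sized by capillary electrophoresis, with DMSO as negative control.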

Assay [4] can be described thus: ATG_EGR_CIS: Attagene CIS-FACTORIAL HepG2 Assay for human Early Growth Response 1 (EGR1) (AID 2282938). The settings on record: HepG2 Attagene CIS-FACTORIAL EGR reporter mRNA; actives raise or lower the signal. In short, it runs like this: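 HepG2, transient MRTU transfection (cis promoters), 24 h compound. RNA → RT (oligo-dT) → PCR → 6-FAM labelling → HpaI cut → CE fluorescence. Bidirectional fit, DMSO baseline.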

The nature of assay [5]: ATG_M_19_CIS: Attagene CIS-FACTORIAL HepG2 Assay for M19 Transcription Factor (Internal Marker) (AID 2282939). As to conditions: HepG2 Attagene CIS-FACTORIAL M19 internal marker reporter; actives raise or lower the signal. The essentials: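 Signals come from fluorescence of labelled reporter-specific PCR fragments resolved by capillary electrophoresis, following 24 h treatment of HepG2 cells transfected with cis-promoter reporter units; activity was fitted in both directions relative to DMSO.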

Assay [6] is described as follows: ATG_ERE_CIS: Attagene CIS-FACTORIAL HepG2 Assay for Estrogen Response Element (ERE) (AID 2282940). As to conditions: HepG2 ERE cis-reporter, Attagene RNA transcript; actives raise or lower the signal. The essentials: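 Fluorescence of capillary-separated, FAM-labelled reporter cDNA fragments indicates reporter mRNA levels in HepG2 cells exposed to chemicals for 24 h. Transient transfection with cis-regulated units; data fitted in both directions against DMSO.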

For assay [7], the target named is Hepatocyte nuclear factor 3-beta (Homo sapiens) (UniProt Q9Y261). Description: ATG_FoxA2_CIS: Attagene CIS-FACTORIAL HepG2 Assay for human Forkhead box A2 (FOXA2) (AID 2282942). The settings on record: HepG2 cis-reporter transcription factor activity, 24 h; actives raise or lower the signal. In short, it runs like this:
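Cells: HepG2, transient multiplex reporter transfection. Exposure 24 h. Detection: reporter-specific RT-PCR, fluorescent labelling, restriction digest, capillary electrophoresis. Analysis: bidirectional curve fit, DMSO as negative control.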

Assay [8] in a line: ATG_FoxO_CIS: Attagene CIS-FACTORIAL HepG2 Assay for human Forkhead box O (FoxO) (AID 2282943). As to conditions: HepG2 Attagene cis-reporter, FoxO element, mRNA; actives raise or lower the signal. The essentials: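 HepG2, transient MRTU transfection (cis element, endogenous TFs). Dose 24 h. TriZol RNA → oligo(dT) RT → PCR → 6-FAM primer extension → HpaI cut → CE. Gain/loss vs DMSO.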

Assay [9] in a line: ATG_GATA_CIS: Attagene CIS-FACTORIAL HepG2 Assay for human GATA Binding Protein (AID 2282944). As to conditions: HepG2 GATA cis-element reporter, Attagene multiplex mRNA; actives raise or lower the signal. In short, it runs like this: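 After transfecting HepG2 cells with multiple cis-regulated reporter units, chemicals are dosed for 24 h; isolated RNA undergoes RT-PCR and fluorescent labeling before capillary electrophoresis, with activity expressed against DMSO.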

Assay [10] in a line: ATG_Ets_CIS: Attagene CIS-FACTORIAL HepG2 Assay for human Erythroblast Transformation Specific (ETS) (AID 2282941). The settings on record: HepG2 ETS cis-reporter transcription, actives raise or lower the signal. In short, it runs like this:
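Multiplexed reporter transcript profiling: HepG2, 24 h treatment, total RNA to cDNA, PCR, 6-FAM labelling, HpaI cut, capillary electrophoresis. Gain- or loss-of-signal fitted against DMSO.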

Chain of Hepatocyte nuclear factor 3-beta (Homo sapiens) (Q9Y261 whole entry, looked up): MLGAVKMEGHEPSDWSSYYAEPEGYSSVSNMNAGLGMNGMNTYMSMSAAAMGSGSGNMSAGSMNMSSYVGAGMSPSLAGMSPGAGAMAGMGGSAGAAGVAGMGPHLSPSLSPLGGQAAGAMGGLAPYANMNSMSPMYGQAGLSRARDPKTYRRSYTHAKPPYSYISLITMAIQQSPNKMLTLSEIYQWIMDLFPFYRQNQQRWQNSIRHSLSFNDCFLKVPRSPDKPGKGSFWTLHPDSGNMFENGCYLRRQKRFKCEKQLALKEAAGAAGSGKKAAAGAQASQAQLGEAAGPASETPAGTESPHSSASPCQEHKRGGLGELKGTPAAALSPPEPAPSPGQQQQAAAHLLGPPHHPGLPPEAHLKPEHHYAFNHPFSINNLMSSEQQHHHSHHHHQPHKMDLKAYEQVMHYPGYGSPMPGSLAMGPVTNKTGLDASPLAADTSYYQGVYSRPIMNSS

As usually defined, the AC50 is the concentration giving half of the maximal activity seen. As to `CC(C)c1ccc(O)c(C(C)C)c1`, the outcome in [1], in [2], in [3], in [4], in assay [5] and in assay [7] was inactive. The outcome in assay [8] and in assay [9] was inactive. Further, the AC50 in [6] was 41.2 µM (active).
In the case of `CC(C)=CCl`, the result in [1], in assay [2], in assay [3], in assay [4], in assay [5] and in [6] was inactive. The compound was classed as inactive in [7], in assay [8] and in [9].
Turning to `CCCCCCOC(=O)CCCCC(=O)OCCCCCC`, the compound was called inactive in [1], in [2], in assay [3], in assay [4], in [5] and in assay [7]. For the same compound, the result in assay [8] and in [9] was inactive. In addition, the AC50 in [6] is 27.5 µM (active).
Consider `C=C[Si](OCCOC)(OCCOC)OCCOC`, for which the call in [1], in assay [2], in assay [3], in assay [4], in assay [5] and in assay [6] was inactive. Further, the outcome in assay [7], in [8] and in assay [9] was inactive.
With `CCOC(=O)C1=NN(c2ccc(Cl)cc2Cl)C(C)(C(=O)OCC)C1` (configuration not stated), the compound was called inactive in assay [1], in [2], in assay [3], in [4], in assay [5] and in assay [7]. The compound was called inactive in [8] and in assay [9].
Consider `CC1=CC(C)C(C=O)CC1` (configuration not stated), for which the compound was called inactive in assay [1], in [2], in [3], in [4], in assay [5] and in assay [10]. Further, the compound was called inactive in [7], in assay [8] and in [9].
On to `O=C(Cl)c1c(Cl)c(Cl)c(C(=O)Cl)c(Cl)c1Cl`, for which the outcome in assay [1], in [2], in [3], in assay [4], in assay [5] and in assay [10] was inactive. Further, the result in [7], in [8] and in assay [9] was inactive.
On to `CC(CC(C)C)=NO`, for which the compound was classed as inactive in [1], in [2], in assay [3], in [4], in assay [5] and in assay [10]. Besides, the compound was classed as inactive in assay [7], in assay [8] and in [9].
In the case of `CC(C)(C)NC(=O)[C@H]1CC[C@H]2[C@@H]3CC[C@H]4NC(=O)C=C[C@]4(C)[C@H]3CC[C@]12C`, the compound was classed as inactive in assay [1], in assay [2], in assay [3], in [4], in [5] and in assay [10]. For the same compound, the outcome in [7], in assay [8] and in assay [9] was inactive.
As for `CCCCCCCCCCCCCC(=O)OC(C)C`, the outcome in [1], in assay [2], in assay [3], in assay [4], in assay [5] and in [10] was inactive. The result in assay [7], in assay [8] and in assay [9] was inactive.
As for `CCNc1nc(NC(C)(C)C)nc(OC)n1`, the call in [1], in assay [2], in assay [3], in [4], in assay [5] and in [10] was inactive. For the same compound, the call in assay [7], in assay [8] and in assay [9] was inactive.
Turning to `Nc1nc(N)nc(-c2ccccc2)n1`, the compound was called inactive in [1], in [2], in assay [3], in assay [5], in assay [6] and in [10]. Besides, the call in [7], in assay [8] and in assay [9] was inactive.
Take `CCCCOCCOCCOC(C)=O`: the compound was called inactive in assay [1], in assay [2], in assay [3], in assay [5], in assay [10] and in [7]. Further, the result in assay [8] and in assay [9] was inactive.
As to `CCCCC1CCC(=O)O1` (configuration not stated), the outcome in [1], in assay [2], in assay [3], in assay [5], in assay [6] and in assay [10] was inactive. Moreover, the result in assay [7], in assay [8] and in assay [9] was inactive.
`CC(=O)/C=C/C1C(C)=CCCC1(C)C` (configuration not stated): the outcome in assay [1], in assay [2], in assay [3], in [5], in [10] and in assay [7] was inactive. Further, the result in [8] and in assay [9] was inactive. Besides, the AC50 in [6] was 44.7 µM (active).
Regarding `O=C1CCCCC1C1CCCCC1` (configuration not stated), the compound was called inactive in [1], in assay [2], in assay [3], in assay [5], in assay [6] and in assay [10]. Also, the call in assay [7], in assay [8] and in assay [9] was inactive.
Take `CCCCc1ccc(Cl)cc1`: the outcome in assay [1], in [2], in [3], in assay [5], in assay [6] and in [10] was inactive. Moreover, the outcome in [7], in [8] and in [9] was inactive.
Regarding `C[Si](C)(C)N[Si](C)(C)C`, the result in assay [1], in [2], in assay [3], in [5], in assay [6] and in assay [10] was inactive. Moreover, the compound was classed as inactive in [7], in assay [8] and in assay [9].
For the compound `CCCCCOC(=O)CCCCC`, the compound was classed as inactive in assay [1], in assay [2], in [4], in assay [5], in assay [6] and in [10]. Moreover, the compound was called inactive in [7], in [8] and in assay [9].
As for `CCCc1ccc(O)c(OC)c1`, the compound was called inactive in assay [1], in assay [2], in assay [3], in assay [5], in assay [10] and in assay [7]. For the same compound, the compound was called inactive in assay [8] and in [9].
Consider `CC(C)CO`, for which the call in assay [1], in assay [2], in assay [3], in assay [5], in [6] and in [7] was inactive. Further, the compound was called inactive in assay [8] and in assay [9].
Regarding `O=C1c2ccccc2C(=O)c2cc(S(=O)(=O)O)ccc21`, the compound was called inactive in assay [1], in assay [2], in assay [3], in [5], in [6] and in [10]. Moreover, the compound was classed as inactive in [7], in assay [8] and in [9].
For `CC1=CCC(C(C)C)C=C1` (configuration not stated), the result in [1], in [2], in assay [3], in assay [5], in assay [6] and in [10] was inactive. The compound was called inactive in [7], in assay [8] and in assay [9].
For `Cc1ccccc1CCO`, the outcome in assay [1], in assay [2], in [3], in assay [5], in assay [6] and in assay [10] was inactive. The result in [7], in assay [8] and in [9] was inactive.
Take `CC(C)(C)C1CCC(=O)CC1`: the compound was called inactive in assay [1], in assay [2], in [3], in assay [5], in assay [6] and in assay [7]. For the same compound, the result in assay [8] and in assay [9] was inactive.
For the compound `C/C=C/C=C/CCCCCCCO`, the compound was classed as inactive in assay [1], in assay [2], in [3], in [5], in [6] and in assay [10]. Moreover, the compound was called inactive in assay [7], in assay [8] and in assay [9].
Consider `Cc1c(O)cccc1O`, for which the result in [1], in assay [2], in [3], in [5], in [10] and in [7] was inactive. The compound was classed as inactive in assay [8] and in assay [9]. In [6], the AC50 is 61.4 µM (active).
As to `CC(=O)CCC=C(C)C`, the outcome in [1], in assay [2], in assay [3], in [5], in [6] and in [10] was inactive. In addition, the call in assay [7], in [8] and in assay [9] was inactive.
